Chlamy TAG = inducers of TAG accumulation in Chlamydomonas, primary screen, qHTS, Chlamydomonas reinhardtii; Nile Red fluorescence, 72 h; calls only at 10 µM (by protocol); 44,000 tested, 0.84% active; AID 1159537, 2015; call rule not given here;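 note: hits raise Nile Red signal meaning more stored TAG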
An asterisk follows results filed as active; i = inactive; + = active, no number. Only a selection was taken, and hits are over-represented in it overall.

SMILES	Chlamy TAG
COc1ccc(OC)c(NC(=O)CSc2nnc(-c3ccc(Cl)cc3Cl)n2N)c1	i
Cc1nc2ccc(NC(=O)Nc3ccc(N(C)C)cc3)cc2nc1C	i
CCN(CC)c1ccc(CN2CCN(C)CC2)cc1	i
CN(C)c1ccc(NC(=O)Nc2ccc3nc(-c4ccccn4)c(-c4ccccn4)nc3c2)cc1	+
Cc1ccc(-c2csc(/C(C#N)=C/Nc3ccc([N+](=O)[O-])cc3)n2)cc1	i
CCOc1ccc(OCCOCCN2CCCC2)cc1	i
O=C(O)C1C2C=CC(O2)C1C(=O)Nc1ccccc1F (configuration not stated)	+
O=C(CN1CCCCC1)Nc1ccccc1NC(=O)CN1CCCCC1	i
O=C(C1CCCCC1)N1CCN(c2ccccc2F)CC1	i
C1=CC2CC1CC2CN1CCN(Cc2ccccn2)CC1 (configuration not stated)	i
COc1cc(CN2CCN(c3ccc([N+](=O)[O-])cc3)CC2)cc(Br)c1O	i
COc1ccccc1C=C(C#N)c1nc(-c2cccc([N+](=O)[O-])c2)cs1	i
c1coc(CN2CCN(C3CC4CCC3C4)CC2)c1 (configuration not stated)	i
Cc1cc(C=O)c(C)n1-c1ccc(O)cc1	i
Cn1c(SCC(=O)NCc2ccccc2)nnc1-c1ccc(C(C)(C)C)cc1	+
Cc1ccc(OCCCN2CCOCC2)c(C)c1	+
N#Cc1c(-n2ncnc2-c2cccnc2)sc2c1CCCCC2	+
CCN(CC)CC#CC(C)(O)C(C)C (configuration not stated)	i
CC(C)NC(=O)c1ccccc1NC(=O)c1ccc(Cl)cc1	+
O=C(NCc1cccnc1)[C@@H]1C2C=CC(C2)[C@@H]1C(=O)O (some centres not stated)	i
CC(=O)Nc1c(O)nc(SCC(=O)N2CCOCC2)[nH]c1=O	i
CCSc1nc2ccccc2n1CC(=O)Nc1ccc(CC)cc1	i
CCCNC(=O)C(C)(C)Oc1ccc(Cl)cc1	i
COc1ccccc1OCCOc1cccc(C)c1	i
COc1cc(OC)cc(C(=O)N2CCN(C(=O)C(c3ccccc3)c3ccccc3)CC2)c1	i
SMILES	Chlamy TAG
OC(COc1ccccc1Br)CN(C1CCCCC1)C1CCCCC1 (configuration not stated)	i
O=C(NN1CCCCC1)c1ccc(-c2ccccc2)cc1	i
C=CCc1cc(C)ccc1OCCOCCN1CCOCC1	i
O=Cc1ccc(OCc2ccc([N+](=O)[O-])cc2)c(Br)c1	i
Cc1cc(C)nc(NC(=O)NS(=O)(=O)c2ccccc2Cl)n1	i
COc1cccc(NC2=C(N(C)C)C(=O)c3ccccc3C2=O)c1	+
COc1cccc(-c2nc(Cc3ccc(Cl)cc3)no2)c1	i
O=C(Nc1ccc(F)cc1)Nc1ccc(Cl)cc1	i
O=C(O)C(Cc1ccccc1)N1C(=O)c2cc(Cl)c(Cl)cc2C1=O (configuration not stated)	i
COc1ccc(CN2CCN(C/C=C/c3ccccc3)CC2)cc1	+
O=[N+]([O-])c1ccc(N2CCN(Cc3ccncc3)CC2)cc1	i
CCOc1cc(C(=O)NCc2ccc(OC)c(OC)c2)cc(OCC)c1OCC	i
CCOc1ccc(S(=O)(=O)N(CC(=O)Nc2cc(OC)ccc2OC)c2ccccc2)cc1	i
N#Cc1c(N=CN2CCOCC2)sc2c1CCCC2	i
O=C(c1ccc(CN2CCc3ccccc3C2)cc1)N1CCN(c2ccccc2F)CC1	+
O=C(c1ccc2c(c1)OCO2)N1CCN(Cc2ccccc2)CC1	i
Cc1cccc(OCCCC(=O)Nc2nnc(C)s2)c1	i
O=C1CCC(c2ccccc2)N1C(=O)c1ccc(Cl)cc1 (configuration not stated)	i
Cc1ccc(OCCCN2CCCC2)c([N+](=O)[O-])c1	i
COc1ccc(CN2CCN(Cc3cccc(OC)c3OC)CC2)cc1	i
O=C(c1ccc(CN2CCOCC2)cc1)N1CCN(c2ccc(F)cc2)CC1	i
O=[N+]([O-])c1ccc(Oc2ccc(S(=O)(=O)Nc3ccc4c(c3)OCCO4)cc2)cc1	i
COc1ccccc1CN1CCC(C(=O)N(CCN(C)C)Cc2ccccc2)CC1	i
Cc1ccc(CNC(=O)COc2ccc(C)cc2Br)cc1	i
Cc1ccc(C(C)(C)C)c(OCCCCN2CCN(C)CC2)c1	i
SMILES	Chlamy TAG
NC(=O)c1cc(-c2ccccc2)sc1NC(=O)c1ccc(OC(F)F)cc1	+
Cc1ccc(OCCCN2CCCCC2)c(C)c1	i
COc1ccccc1N1CCN(C2CCN(CCCc3ccccc3)CC2)CC1	i
Clc1ccc(CN2CCCCCC2)cc1	+
Cc1cc([N+](=O)[O-])ccc1N/C=C/C(=O)c1ccco1	i
COc1cc2cc(C(=O)NCCOc3ccccc3)c(N)nc2cc1OC	i
O=C(Nc1ccc(F)c(F)c1)c1ccc2c(c1)OCO2	i
CCOc1ccccc1C(=O)NCCc1ccc(F)cc1	i
CS(=O)(=O)c1ccc2nc(NC(=O)C3CC=CCC3C(=O)O)sc2c1 (configuration not stated)	i
Cc1ccc(S(=O)(=O)Nc2ccc(NS(=O)(=O)c3ccc(F)cc3)cc2)cc1	i
CCOc1ccc(CN2CCC(C(=O)N(CCO)Cc3ccccc3)CC2)cc1	i
Cc1cc(C=O)c(C)n1-c1ccc(Br)cc1F	+
CCc1ccc(CN2CCC(N3CCN(c4ccccc4OC)CC3)CC2)cc1	i
Cc1c(NC(=O)c2c(O)c3ccccc3n(C)c2=O)c(=O)n(-c2ccccc2)n1C	i
Oc1ccc(Br)cc1CN1CCN(CC2CC3C=CC2C3)CC1 (configuration not stated)	+
O=C(c1ccccc1)N1CCN(C2C3CC4CC(C3)CC2C4)CC1 (configuration not stated)	i
COc1ccc(C2C(=C(O)c3ccc(OC)c(C)c3)C(=O)C(=O)N2Cc2cccnc2)c(OC)c1 (configuration not stated)	i
Brc1cccc(OCCN2CCOCC2)c1	i
COc1ccc([N+](=O)[O-])cc1NS(=O)(=O)c1ccc(F)cc1	i
O=C(c1ccc([N+](=O)[O-])cc1)N1CCN(CCO)CC1	i
COc1cccc(NC(=O)c2sc3nc4c(cc3c2N)C(=O)CCC4)c1	i
NC(=O)c1cc(-c2ccccc2)sc1N	i
O=C(NC1CCN(Cc2ccccc2)CC1)c1ccccc1Br	i
COc1ccc(CNCc2ccc(C)cc2C)cc1	i
C=CCc1cc(C)ccc1OCCCCN1CCOCC1	i
SMILES	Chlamy TAG
CCN(CC)C(=O)C1CCCN(Cc2ccc(Cl)cc2)C1 (configuration not stated)	i
Cc1cc(C(=O)O)c2cc(I)ccc2n1	i
C=CCn1c(SCC(=O)NCCc2ccccc2)nnc1-c1ccc(Cl)cc1Cl	+
CC(=O)C1=C(C)NC(SCC(=O)c2ccccc2)=C(C#N)C1c1sccc1C (configuration not stated)	i
CCCCN(C)C1CCN(Cc2ccccc2)CC1	i
C(=C\c1ccccc1)/CN1CCN(C2CCc3ccccc3C2)CC1 (configuration not stated)	+
Cc1ccc(C)c(N2CCN(Cc3ccc(-c4ccccc4[N+](=O)[O-])o3)CC2)c1	i
CCOc1cc(C=O)ccc1OCc1ccccc1[N+](=O)[O-]	i
CCOc1cccc(OCCN2CCCC2)c1	i
C/C(=C\c1ccccc1)CN(C)CCN(C)C	+
O=C(Nc1ccc(Br)cc1)c1ccccc1Cl	+
Cc1cc(Cl)c(OCCn2ccnc2)c(Br)c1	+
O=C(Cc1ccc(Cl)cc1)Nc1ccc(N2CCN(C(=O)c3ccccc3)CC2)cc1	i
O=S(=O)(c1ccc(Cl)cc1)n1cccn1	i
O=[N+]([O-])c1cccc(CN2CCCCCC2)c1	i

Assay outcomes from PubChem BioAssay.
